# Measured values as given in PubChem BioAssay (Tox21).
# Values joined by “and” are separate entries in the source; they are usually repeats but may differ in a detail not shown here. Identical values can stand only once. Values without a mark were called inactive. Inconclusive results are not listed. Where a call stands in place of a potency, no number is given. Active and inactive are the calls of the source. Unless noted, the call rests on the fitted dose curve; in most records, active means well fitted curve in the direction sought with a large enough effect in the repeat runs; inconclusive means weak or mixed curves; inactive means no such curve, though single readings can be large; an effect the other way counts as inactive or inconclusive.
# Columns and labels:
# [1] = qHTS assay to identify small molecule antagonists of the glucocorticoid receptor (GR) signaling pathway - cell viability counter screen (AID 720693); further: nearly all actives have a fitted effect of over 55% in size
# [2] = qHTS assay for identifying genotoxic compounds that show differential cytotoxicity against isogenic chicken DT40 cell lines with known DNA damage response pathways - wild type cell line (AID 743012); further: nearly all actives have a fitted effect of over 60% in size; further: potency means the concentration at half of the fitted maximal effect
# Method in brief: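 Cytotoxicity in repair-proficient parental chicken DT40 cells serves as the comparator for Rad54/Ku70- and Rev3-deficient lines. Cells were exposed to compounds for 40 h at 37 C/5% CO2, and ATP-based luminescence (CellTiter-Glo) measured viability.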
# [3] = qHTS assay for identifying genotoxic compounds that show differential cytotoxicity against isogenic chicken DT40 cell lines with known DNA damage response pathways - Rev3 mutant cell line (AID 743014); further: nearly all actives have a fitted effect of over 55% in size; further: potency means the concentration at half of the fitted maximal effect
# [4] = qHTS assay for identifying genotoxic compounds that show differential cytotoxicity against isogenic chicken DT40 cell lines with known DNA damage response pathways - Rad54/Ku70 mutant cell line (AID 743015); further: nearly all actives have a fitted effect of over 60% in size; further: potency means the concentration at half of the fitted maximal effect
# [5] = qHTS assay to identify small molecule antagonists of the androgen receptor (AR) signaling pathway - cell viability counter screen (AID 743033; further: nearly all actives have a fitted effect of over 45% in size; further: potency means the concentration at half of the fitted maximal effect)
# [6] = target: Androgen receptor (Homo sapiens) (UniProt P10275); test: qHTS assay to identify small molecule antagonists of the androgen receptor (AR) signaling pathway (AID 743035; active means well fitted inhibition curve with a large enough effect in the signal ratio in the repeat runs, not every such curve was filed as active; the % refers to the signal ratio; further: potency means the concentration at half of the fitted maximal effect)
# Androgen receptor (Homo sapiens), sequence (P10275 whole entry, looked up): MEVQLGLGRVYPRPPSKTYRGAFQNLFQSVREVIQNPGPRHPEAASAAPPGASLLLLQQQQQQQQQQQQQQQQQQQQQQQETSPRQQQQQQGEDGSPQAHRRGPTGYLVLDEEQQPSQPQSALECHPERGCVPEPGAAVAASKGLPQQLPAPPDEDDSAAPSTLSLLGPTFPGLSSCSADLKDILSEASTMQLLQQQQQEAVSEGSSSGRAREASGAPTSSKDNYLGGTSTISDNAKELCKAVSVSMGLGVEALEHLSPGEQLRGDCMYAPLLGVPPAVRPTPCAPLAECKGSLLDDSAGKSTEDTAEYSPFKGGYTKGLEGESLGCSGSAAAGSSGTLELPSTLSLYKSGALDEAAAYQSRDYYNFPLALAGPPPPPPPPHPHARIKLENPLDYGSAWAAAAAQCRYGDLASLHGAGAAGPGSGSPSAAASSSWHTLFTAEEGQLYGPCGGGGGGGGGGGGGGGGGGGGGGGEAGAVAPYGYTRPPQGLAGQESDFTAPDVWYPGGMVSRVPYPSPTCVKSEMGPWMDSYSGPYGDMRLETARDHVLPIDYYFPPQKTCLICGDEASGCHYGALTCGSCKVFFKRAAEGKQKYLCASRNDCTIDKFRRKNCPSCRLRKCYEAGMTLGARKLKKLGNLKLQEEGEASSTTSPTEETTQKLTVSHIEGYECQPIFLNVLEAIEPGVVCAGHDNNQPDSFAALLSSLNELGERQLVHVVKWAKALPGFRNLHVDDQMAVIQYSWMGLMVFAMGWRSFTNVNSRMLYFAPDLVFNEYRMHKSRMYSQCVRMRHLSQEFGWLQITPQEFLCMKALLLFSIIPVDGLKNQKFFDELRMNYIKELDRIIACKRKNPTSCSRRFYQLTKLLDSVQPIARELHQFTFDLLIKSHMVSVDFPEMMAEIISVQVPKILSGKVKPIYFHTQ
# Method in brief: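 Steps: seed AR-UAS-bla GripTite HEK293 cells, incubate 4 h at 37C; pin in test compound, then add agonist R1881; incubate 16 h at 37C; add LiveBLAzer B/G FRET substrate, 2 h at room temperature; read fluorescence.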
# [7] = target: Androgen receptor (Homo sapiens) (UniProt P10275); test: qHTS assay to identify small molecule agonists of the androgen receptor (AR) signaling pathway (AID 743036; active means well fitted activation curve with a large enough effect in the signal ratio in the repeat runs, with a control signal flat, not every such curve was filed as active; the % refers to the signal ratio)
# Method in brief: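 AR-bla HEK293 cells, 2,000/well; 4 h preincubation 37C/5% CO2; compound (DMSO) 16 h at 37C; LiveBLAzer B/G FRET substrate 2 h RT; fluorescence intensity read-out.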
# [8] = target: Androgen receptor (Homo sapiens) (UniProt P10275); test: qHTS assay to identify small molecule agonists of the androgen receptor (AR) signaling pathway using the MDA cell line (AID 743040; further: nearly all actives have a fitted effect of over 20% in size)
# Method in brief: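 Agonist activity is measured as luciferase luminescence in human MDA-kb2 cells whose MMTV reporter responds to both AR and GR. Compounds in DMSO incubate 16 h at 37C, 0% CO2, and ONE-Glo is read after 30 min.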
# [9] = qHTS assay to identify small molecule antagonists of the androgen receptor (AR) signaling pathway using the MDA cell line - cell viability counter screen (AID 743041; further: nearly all actives have a fitted effect of over 45% in size)
# Method in brief: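 qHTS viability read-out; MDA-kb2 AR-luc; R1881-stimulated; 16 h exposure at 37C, 0% CO2; CellTiter-Fluor, 30 min; fluorescence intensity.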
# [10] = target: Androgen receptor (Homo sapiens) (UniProt P10275); test: qHTS assay to identify small molecule antagonists of the androgen receptor (AR) signaling pathway using the MDA cell line (AID 743042; further: nearly all actives have a fitted effect of over 55% in size)
# Method in brief: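 MDA-kb2 cells (human breast carcinoma, stably carrying an MMTV-luciferase reporter responsive to AR and GR) were plated at 3,000 cells/well and preincubated 5 hr at 37C, then given compound plus R1881 agonist for 16 h. ONE-Glo luminescence was read.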
# [11] = qHTS assay to identify small molecule antagonists of the thyroid receptor (TR) signaling pathway - cell viability counter screen (AID 743064); further: nearly all actives have a fitted effect of over 50% in size
# Method in brief: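 GH3.TRE-Luc cells, 4 h pre-plating; cpd + T3 1 nM final; 37 °C 23.5 h; CellTiter-Fluor 30 min; fluorescence read.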
# [12] = qHTS assay to identify small molecule antagonists of the thyroid receptor (TR) signaling pathway (AID 743065); further: nearly all actives have a fitted effect of over 55% in size
# Method in brief: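 GH3.TRE-Luc rat pituitary cells carrying two TR response elements driving luciferase were plated for 4 h, given compound plus 1 nM T3 (final), and incubated 23.5 h at 37 C. ONE-Glo luminescence measured reporter inhibition; CellTiter-Fluor fluorescence tracked cytotoxicity.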
# [13] = tested on: thyroid hormone receptor (rat, GH3 cells); test: qHTS assay to identify small molecule agonists of the thyroid receptor (TR) signaling pathway (AID 743066; calls by dose curve; further: potency means the concentration at half of the fitted maximal effect)
# [14] = target: Estrogen receptor (Homo sapiens) (UniProt P03372); test: qHTS assay to identify small molecule antagonists of the estrogen receptor alpha (ER-alpha) signaling pathway (AID 743069; active means well fitted curve in the direction sought with a large enough effect in the signal ratio in the repeat runs, not every such curve was filed as active; the % refers to the signal ratio)
# Estrogen receptor (Homo sapiens), sequence (P03372 whole entry, looked up): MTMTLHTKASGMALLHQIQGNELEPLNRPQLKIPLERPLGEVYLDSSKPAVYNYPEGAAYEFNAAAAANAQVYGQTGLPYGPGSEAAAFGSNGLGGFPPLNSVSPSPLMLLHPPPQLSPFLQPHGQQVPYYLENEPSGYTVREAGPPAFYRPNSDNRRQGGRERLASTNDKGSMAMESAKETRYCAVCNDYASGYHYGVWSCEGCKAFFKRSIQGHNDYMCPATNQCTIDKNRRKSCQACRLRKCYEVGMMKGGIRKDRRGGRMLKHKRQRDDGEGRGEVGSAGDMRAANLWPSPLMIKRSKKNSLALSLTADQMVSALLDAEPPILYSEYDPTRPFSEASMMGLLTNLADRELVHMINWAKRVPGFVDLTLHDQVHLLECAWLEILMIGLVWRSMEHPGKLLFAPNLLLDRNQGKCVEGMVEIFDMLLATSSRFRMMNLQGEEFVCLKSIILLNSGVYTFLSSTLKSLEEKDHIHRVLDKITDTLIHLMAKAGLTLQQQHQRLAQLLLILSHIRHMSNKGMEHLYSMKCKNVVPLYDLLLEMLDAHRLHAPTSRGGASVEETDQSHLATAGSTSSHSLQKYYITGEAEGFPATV
# Method in brief: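 Screening used a UAS-driven beta-lactamase reporter integrated into HEK293 cells expressing ER-alpha, stimulated with 17beta-estradiol alongside test compounds over 18 hr at 37C; signal came from LiveBLAzer B/G FRET fluorescence.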
# [15] = qHTS assay to identify small molecule antagonists of the estrogen receptor alpha (ER-alpha) signaling pathway - cell viability counter screen (AID 743074; calls by dose curve; further: nearly all actives have a fitted effect of over 45% in size)
# [16] = target: Estrogen receptor (Homo sapiens) (UniProt P03372); test: qHTS assay to identify small molecule agonists of the estrogen receptor alpha (ER-alpha) signaling pathway (AID 743075; calls by dose curve)
# [17] = target: Estrogen receptor (Homo sapiens) (UniProt P03372); test: qHTS assay to identify small molecule agonists of the estrogen receptor alpha (ER-alpha) signaling pathway using the BG1 cell line (AID 743079); settings: BG1Luc4E2 cells, ERE-luciferase agonist, 22 h; further: nearly all actives have a fitted effect of over 20% in size; further: potency means the concentration at half of the fitted maximal effect
# [18] = qHTS assay to identify small molecule antagonists of the estrogen receptor alpha (ER-alpha) signaling pathway using the BG1 cell line (AID 743080; calls by dose curve;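 further: BG1 cells stimulated with 17beta-estradiol alongside compound; nearly all actives have a fitted effect of over 25% in size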)
# Method in brief: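 BG1Luc4E2, endogenous ER-alpha, 4xERE-luc; 5 d charcoal-stripped FBS, phenol red free; 24 h plating; cpd + 17beta-estradiol 21.5 h, 37 C/5% CO2; CellTiter-Fluor viability 30 min, then ONE-Glo luciferase 30 min RT.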
# [19] = qHTS assay to identify small molecule antagonists of the estrogen receptor alpha (ER-alpha) signaling pathway using the BG1 cell line - cell viability counter screen (AID 743081);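 further: compound given together with 17beta-estradiol as the ER stimulus; nearly all actives have a fitted effect of over 45% in size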
# [20] = target: Aromatase (Homo sapiens) (UniProt P11511); test: qHTS assay to identify aromatase inhibitors (AID 743083); further: nearly all actives have a fitted effect of over 55% in size; further: potency means the concentration at half of the fitted maximal effect
# Aromatase (Homo sapiens), sequence (P11511 whole entry, looked up): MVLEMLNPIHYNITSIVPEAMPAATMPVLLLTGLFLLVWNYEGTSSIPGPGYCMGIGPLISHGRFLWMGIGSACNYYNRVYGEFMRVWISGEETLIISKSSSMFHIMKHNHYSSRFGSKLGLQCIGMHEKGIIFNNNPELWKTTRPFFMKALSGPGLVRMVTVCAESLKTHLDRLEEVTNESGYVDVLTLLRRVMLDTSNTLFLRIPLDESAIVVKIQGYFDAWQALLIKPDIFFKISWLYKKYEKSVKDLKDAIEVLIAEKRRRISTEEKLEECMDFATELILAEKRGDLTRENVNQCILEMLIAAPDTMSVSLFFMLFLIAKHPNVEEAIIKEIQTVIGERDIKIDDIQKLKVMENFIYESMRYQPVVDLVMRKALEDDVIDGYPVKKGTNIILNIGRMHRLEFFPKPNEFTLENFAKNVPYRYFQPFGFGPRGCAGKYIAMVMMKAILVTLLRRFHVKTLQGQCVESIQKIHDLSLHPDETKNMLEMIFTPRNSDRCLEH
smiles,measurement,setting,value
c1cc2c(c(N3CCNCC3)c1)OCCO2,Potency,[1],inactive
same,Potency,[2],inactive
same,Potency,[3],inactive
same,Potency,[4],inactive
same,Potency,[5],inactive
same,Potency,[6],inactive
same,outcome,[7],inactive
same,Potency,[8],inactive
same,Potency,[9],inactive
same,outcome,[10],inactive
same,Potency,[11],inactive
same,Potency,[12],inactive
same,Potency,[13],inactive
same,Potency,[14],inactive
same,outcome,[15],inactive
same,Potency,[16],inactive
same,activation,[17]; at 70.3 µM (top of the series),9.1%
same,Potency,[18],inactive
same,Potency,[19],inactive
same,Potency,[20],inactive
CC(C)[N+](=O)[O-],Potency,[1],inactive
same,Potency,[2],inactive
same,Potency,[3],inactive
same,Potency,[4],inactive
same,Potency,[5],inactive
same,Potency,[9],inactive
same,Potency,[11],inactive
same,Potency,[12],inactive
same,Potency,[13],inactive
same,outcome,[15],inactive
same,Potency,[19],inactive
same,Potency,[20],inactive
CC(=O)CC(c1ccc(Cl)cc1)c1c(O)c2ccccc2oc1=O (stereo not drawn),Potency,[1],inactive
same,Potency,[2],inactive
same,Potency,[3],inactive
same,Potency,[4],inactive
same,Potency,[5],inactive
same,Potency,[9],inactive
same,Potency,[11],inactive
same,Potency,[12],inactive
same,Potency,[13],inactive
same,Potency,[14],inactive
same,outcome,[15],inactive
same,Potency,[16],inactive
same,activation,[17]; at 95 µM (top of the series),-6.05%
same,Potency,[18],inactive
same,Potency,[19],inactive
same,Potency,[20],inactive
C=C(C)[C@@H]1CC=C(C=O)CC1,Potency,[1],inactive
same,Potency,[2],54.5 µM (active)
same,Potency,[3],61.1 µM (active)
same,Potency,[4],54.5 µM (active)
same,Potency,[5],inactive
same,Potency,[9],inactive
same,Potency,[11],inactive
same,Potency,[12],inactive
same,Potency,[13],inactive
same,Potency,[14],inactive
same,outcome,[15],inactive
same,Potency,[16],inactive
same,activation,[17]; at 70.3 µM (top of the series),3.7%
same,Potency,[18],inactive
same,Potency,[19],inactive
same,Potency,[20],inactive
COc1cc2c(cc1OC)[C@@]13CCN4CC5=CCO[C@H]6CC(=O)N2[C@H]1[C@H]6[C@H]5C[C@H]43,Potency,[1],inactive
same,Potency,[2],24.3 µM (active)
same,Potency,[3],24.3 µM (active)
same,Potency,[4],26.6 µM (active) and 13.7 µM (active)
same,Potency,[5],inactive
same,Potency,[9],inactive
same,Potency,[11],inactive
same,Potency,[12],inactive
same,Potency,[13],inactive
same,Potency,[14],inactive
same,outcome,[15],inactive
same,Potency,[16],inactive
same,activation,[17]; at 70.3 µM (top of the series),-4.94%
same,Potency,[18],inactive
same,Potency,[19],inactive
same,Potency,[20],inactive
COc1ccc(C(=O)N2CCCC2=O)cc1,Potency,[1],inactive
same,Potency,[2],inactive
same,Potency,[3],inactive
same,Potency,[4],inactive
same,Potency,[5],0.0085 µM (active)
same,Potency,[9],inactive
same,Potency,[11],inactive
same,Potency,[12],inactive
same,Potency,[13],inactive
same,outcome,[15],inactive
same,Potency,[19],inactive
same,Potency,[20],inactive
O=C(Nc1ccccc1)c1ccccc1I,Potency,[1],inactive
same,Potency,[2],48.6 µM (active)
same,Potency,[3],27.3 µM (active)
same,Potency,[4],61.1 µM (active)
same,Potency,[5],inactive
same,outcome,[7],inactive
same,Potency,[8],inactive
same,Potency,[9],inactive
same,outcome,[10],inactive
same,Potency,[11],inactive
same,Potency,[12],inactive
same,Potency,[13],inactive
same,outcome,[15],inactive
same,Potency,[16],inactive
same,activation,[17]; at 70.3 µM (top of the series),0.753%
same,Potency,[18],inactive
same,Potency,[19],inactive
N#CCBr,Potency,[1],inactive
same,Potency,[2],inactive
same,Potency,[3],inactive
same,Potency,[4],inactive
same,Potency,[5],inactive
same,Potency,[9],inactive
same,Potency,[11],inactive
same,Potency,[12],inactive
same,Potency,[13],inactive
same,Potency,[14],inactive
same,outcome,[15],inactive
same,Potency,[16],inactive
same,activation,[17]; at 95 µM (top of the series),0.199%
same,Potency,[18],inactive
same,Potency,[19],inactive
same,Potency,[20],inactive
Cc1cccc(C#N)c1,Potency,[1],inactive
same,Potency,[2],inactive
same,Potency,[3],inactive
same,Potency,[4],inactive
same,Potency,[5],inactive
same,Potency,[9],inactive
same,Potency,[11],inactive
same,Potency,[12],inactive
same,Potency,[13],inactive
same,Potency,[14],inactive
same,outcome,[15],inactive
same,Potency,[16],inactive
same,Potency,[17],68.2 µM (active)
same,Potency,[18],inactive
same,Potency,[19],inactive
same,Potency,[20],inactive
CCCCOC(=O)c1ccccc1C(=O)O,Potency,[1],inactive
same,Potency,[2],inactive
same,Potency,[3],inactive
same,Potency,[4],inactive
same,Potency,[5],inactive
same,Potency,[6],inactive
same,Potency,[8],inactive
same,Potency,[9],inactive
same,outcome,[10],inactive
same,Potency,[11],inactive
same,Potency,[12],inactive
same,Potency,[13],inactive
same,outcome,[15],inactive
same,Potency,[19],inactive
same,Potency,[20],inactive
Cc1nnc2n1-c1sc(CCC(=O)N3CCOCC3)cc1C(c1ccccc1Cl)=NC2,Potency,[1],inactive
same,Potency,[2],inactive
same,Potency,[3],inactive
same,Potency,[4],inactive
same,Potency,[5],inactive
same,Potency,[9],inactive
same,Potency,[11],inactive
same,Potency,[12],inactive
same,Potency,[13],inactive
same,Potency,[14],inactive
same,outcome,[15],inactive
same,Potency,[16],inactive
same,activation,[17]; at 70.3 µM (top of the series),-7.93% and -17.7%
same,Potency,[18],inactive
same,Potency,[19],inactive
same,Potency,[20],inactive
ClC(Cl)C(Cl)Cl,Potency,[1],inactive
same,Potency,[2],inactive
same,Potency,[3],inactive
same,Potency,[4],inactive
same,Potency,[5],inactive
same,Potency,[9],inactive
same,Potency,[11],inactive
same,Potency,[12],inactive
same,Potency,[13],inactive
same,Potency,[14],inactive
same,outcome,[15],inactive
same,Potency,[16],inactive
same,activation,[17]; at 95 µM (top of the series),-0.198%
same,Potency,[18],inactive
same,Potency,[19],inactive
same,Potency,[20],inactive
c1cc[c]([Hg][c]2ccccc2)cc1,Potency,[1],inactive
same,Potency,[2],0.273 µM (active)
same,Potency,[3],0.243 µM (active)
same,Potency,[4],0.193 µM (active)
same,Potency,[5],inactive
same,Potency,[6],43.6 µM (active)
same,outcome,[7],inactive
same,Potency,[8],inactive
same,Potency,[9],inactive
same,outcome,[10],inactive
same,Potency,[13],inactive
same,Potency,[14],inactive
same,outcome,[15],inactive
same,Potency,[16],inactive
same,Potency,[19],inactive
same,Potency,[20],inactive
CC(C)(C)C(=O)C(Oc1ccc(Cl)cc1)n1cncn1 (stereo not drawn),Potency,[1],inactive
same,Potency,[2],61.1 µM (active)
same,Potency,[3],30.6 µM (active)
same,Potency,[4],30.6 µM (active)
same,Potency,[5],inactive
same,Potency,[9],inactive
same,Potency,[11],inactive
same,Potency,[12],inactive
same,Potency,[13],inactive
same,outcome,[15],inactive
same,Potency,[19],inactive
same,Potency,[20],54.4 µM (active)
CC1(C)COP(Oc2ccccc2)OC1,Potency,[1],inactive
same,Potency,[2],inactive
same,Potency,[3],inactive
same,Potency,[4],inactive
same,Potency,[5],inactive
same,Potency,[6],inactive
same,outcome,[7],inactive
same,Potency,[8],inactive
same,Potency,[9],inactive
same,outcome,[10],inactive
same,Potency,[11],inactive
same,Potency,[12],inactive
same,Potency,[13],54.5 µM (active)
same,outcome,[15],inactive
same,Potency,[19],inactive
same,Potency,[20],inactive
O=P(O)(Oc1ccccc1)Oc1ccccc1,Potency,[1],inactive
same,Potency,[2],inactive
same,Potency,[3],inactive
same,Potency,[4],inactive
same,Potency,[5],inactive
same,Potency,[9],inactive
same,Potency,[11],inactive
same,Potency,[12],inactive
same,Potency,[13],inactive
same,Potency,[14],inactive
same,outcome,[15],inactive
same,Potency,[16],inactive
same,activation,[17]; at 70.3 µM (top of the series),1.22%
same,Potency,[18],inactive
same,Potency,[19],inactive
same,Potency,[20],inactive
